PLK1 PBD block: PLK1 (human) polo-box domain binding inhibition; AID 720504; Plk1 PBD binding of FITC phosphopeptide, fluorescence polarization; 360,000 tested, 2.8% active; Potency, µM, for the others: max response, negative = inhibition, actives largely listed as inhibitors; further: series mostly up to about 57 µM; nearly all actives have a fitted effect of over 65% in size
rTrxR1 inhibitor: blocks rat thioredoxin reductase 1; O89049; recombinant rTrxR1, NADPH fluorescence consumption, selenite substrate; Potency, µM (highest dose often 114 µM), for inactives: at the highest dose activity change, negative = inhibition, hits mostly inhibitors; 390,000 tested, 1% active; further: nearly all actives have a fitted effect of over 65% in size
Target sequence (O89049 whole entry, looked up): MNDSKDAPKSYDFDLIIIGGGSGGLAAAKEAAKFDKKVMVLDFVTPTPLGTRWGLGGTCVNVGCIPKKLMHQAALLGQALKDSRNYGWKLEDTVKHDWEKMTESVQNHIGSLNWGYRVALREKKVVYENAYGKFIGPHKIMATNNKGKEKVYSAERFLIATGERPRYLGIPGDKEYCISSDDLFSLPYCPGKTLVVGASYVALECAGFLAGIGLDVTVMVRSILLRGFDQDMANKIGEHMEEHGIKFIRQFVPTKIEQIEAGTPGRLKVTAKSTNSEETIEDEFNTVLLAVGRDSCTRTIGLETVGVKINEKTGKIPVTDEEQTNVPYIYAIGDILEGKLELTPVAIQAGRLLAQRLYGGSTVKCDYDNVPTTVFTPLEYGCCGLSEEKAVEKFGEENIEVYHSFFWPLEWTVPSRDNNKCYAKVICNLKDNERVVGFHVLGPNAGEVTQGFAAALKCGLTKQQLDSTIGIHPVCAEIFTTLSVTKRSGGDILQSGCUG
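Rat TrxR1 (90 nM in the dispensed reagent) was pre-reduced with 400 uM NADPH for 5 min at room temperature, then incubated with compound for 15 min. After 400 uM selenite was added, NADPH fluorescence (Ex 340/Em 450 nm) was followed for 8 min.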
TrxR1 substrate: substrates of rat thioredoxin reductase 1; O89049; purified TrxR1 substrate turnover, NADPH consumption readout; Potency, µM (doses to about 114 µM), inactives show at the top dose activity change, negative = substrate turnover; 390,000 tested, 0.01% active; AID 588456; further: nearly all actives have a fitted effect of over 50% in size
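Rat TrxR1, dispensed at 90 nM, was prereduced with 400 uM NADPH (final) for 5 min at ~22 deg C, then incubated with compound 15 min before 400 uM selenite. A first-read NADPH fluorescence drop versus no-compound background flagged substrates.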
Sfp inh: blocks B. subtilis Sfp PPTase activity; Q9F4F7; Biochemical Sfp PPTase activity, qHTS; Potency, µM, inactives show largest response in the series, negative = inhibition, usual class: inhibitors; 310,000 tested, 3.5% active; AID 1490;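 further: the enzyme is Sfp with the accession as filed and its product quenches rhodamine fluorescence; 0% = enzyme reaction without inhibitor and -100% = no enzyme wells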
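Fluorescence-quenching assay: 15 nM Sfp-PPTase preincubated 15 min at room temperature with compound, then 5 uM rhodamine-CoA and 12.5 uM BHQ-2-labelled YbbR peptide added. Fluorescence (ex 525/em 598 nm) read at start and after 30 min; difference gives rate.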
VDR inhibitor: vitamin D3 receptor (human) inhibition; VDR-SRC2-3 peptide fluorescence polarization, 2 h; Potency, µM, for inactives: max response, negative = inhibition, most hits filed as inhibitors; 400,000 tested, 0.93% active
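Two reagent solutions held at 4 deg C in the dark were dispensed, compounds pinned at 23 nl, and the mixture incubated 2 h at room temperature. Read-out: fluorescence polarization of VDR–SRC2-3 peptide binding.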
IDH1 R132H inh: human IDH1 R132H inhibition. O75874. IDH1-R132H enzyme, NADPH consumption, diaphorase/resazurin fluorescence. Potency, µM (highest dose often 76.6 µM), inactives show at the top dose activity change, negative = inhibition, usual class: inhibitors. 390,000 tested, 0.093% active. AID 602179; further: nearly all actives have a fitted effect of over 65% in size
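IDH1-R132H (0.5 ug/mL) preincubated 30 min with compound, then NADPH (0.016 mM) and alpha-KG (2 mM) added; 80 min at RT, pH 7.5. Remaining NADPH coupled via diaphorase/resazurin to fluorescence (540/590 nm); concentration-response curves normalized to no-enzyme control.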
Active calls of the source: *; [ ] = dose if it differs, or a comment. This is a sample that favours compounds with a hit; in the whole collection about 5.2% have one here. The call rests on the fitted dose curve; in most records, active means well fitted curve in the direction sought with a large enough effect; inconclusive means small, poorly fitted or top-dose-only effect, or another doubt; inactive means no such curve, though single readings can be large; an effect the other way counts as inactive or inconclusive. Unless noted, on the % scale 0 is the no-effect control and ±100 the full control effect; potency means the concentration at half of the fitted maximal effect.

What do the screens show for `CCc1ccc(C(=O)NC(=S)NCc2cccnc2)cc1`?
PLK1 PBD block: -4%; rTrxR1 inhibitor: -4%; TrxR1 substrate: 5%; Sfp inh: 0%; VDR inhibitor: -1%; IDH1 R132H inh: 8%

How did O=C(NCCc1ccccc1)N1c2ccccc2Sc2ccccc21 do in these assays?
PLK1 PBD block: 24µM*; rTrxR1 inhibitor: -16%; TrxR1 substrate: -12%; Sfp inh: -1%; VDR inhibitor: inconclusive; IDH1 R132H inh: 8%

What do the screens show for `COc1cc(CNc2ccccc2)c([N+](=O)[O-])cc1OC`?
PLK1 PBD block: -6%; rTrxR1 inhibitor: -6%[57.1 µM]; TrxR1 substrate: -1%[57.1 µM]; Sfp inh: 45µM*; VDR inhibitor: 1%; IDH1 R132H inh: 2%

How did COc1ccccc1NC(=O)CC1Sc2ccc(C(F)(F)F)cc2NC1=O (stereo not drawn) do in these assays?
rTrxR1 inhibitor: 11%; TrxR1 substrate: 3%; VDR inhibitor: -5%; IDH1 R132H inh: 0%

How did Cc1ccc(C)c(CNC(=O)c2cnc3sc(N4CCCC4)nn3c2=O)c1 do in these assays?
rTrxR1 inhibitor: 13%; TrxR1 substrate: 75%; VDR inhibitor: -1%; IDH1 R132H inh: -6%

Results for CCOC(=O)Cc1ccc(NC(=O)N2CCC(CN3CCC(C)CC3)CC2)cc1 ?
rTrxR1 inhibitor: 19%; TrxR1 substrate: 0%; VDR inhibitor: 9%; IDH1 R132H inh: -17%

How did O=c1oc2ccccc2cc1-c1nc2c(s1)CCc1ccccc1-2 do in these assays?
PLK1 PBD block: 15µM*; rTrxR1 inhibitor: -35%; TrxR1 substrate: -1%; Sfp inh: 7.9µM*; VDR inhibitor: -11%; IDH1 R132H inh: 13%

How did COc1ccc(NC(=S)NC(NC(C)=O)C(Cl)(Cl)Cl)c([N+](=O)[O-])c1 (stereo not drawn) do in these assays?
PLK1 PBD block: 24µM*; rTrxR1 inhibitor: -2%[57.1 µM]; TrxR1 substrate: 3%[57.1 µM]; Sfp inh: -17%; VDR inhibitor: -13%; IDH1 R132H inh: -3%

Results for C=C[C@]1(C)Cc2occ(C)c2C[C@H]1C(=C)C(=O)O ?
Sfp inh: 7%; VDR inhibitor: inconclusive

What do the screens show for `C/C(CC(=O)Nc1ccc(N(C)C)cc1)=N\NC(=O)c1ccccn1`?
PLK1 PBD block: -30%; rTrxR1 inhibitor: -36%[57.1 µM]; TrxR1 substrate: 9%[57.1 µM]; Sfp inh: -23%; VDR inhibitor: 4%; IDH1 R132H inh: -1%

Results for COc1cccc(OC)c1C(=O)OCC(=O)N(C)c1ccccc1 ?
PLK1 PBD block: 27µM*; rTrxR1 inhibitor: 15%[57.1 µM]; TrxR1 substrate: 13%[57.1 µM]; Sfp inh: 5%; VDR inhibitor: inconclusive; IDH1 R132H inh: 6%

What do the screens show for `S=c1[nH]nc(-c2cccnc2)n1/N=C/C=C/c1ccco1`?
PLK1 PBD block: -3%; rTrxR1 inhibitor: -19%; TrxR1 substrate: -3%; Sfp inh: 16µM*; VDR inhibitor: -9%; IDH1 R132H inh: 4%

How did Cc1cc(=O)n(CC(=O)N2CCCCC2)c2c1c(C)nn2C do in these assays?
rTrxR1 inhibitor: 9%[57.1 µM]; TrxR1 substrate: -2%[57.1 µM]; VDR inhibitor: 13%; IDH1 R132H inh: 2%

What do the screens show for `O=C(CSc1nnc(-c2cccnc2)n1Cc1ccco1)c1ccc(Br)cc1`?
PLK1 PBD block: -6%; rTrxR1 inhibitor: inconclusive; TrxR1 substrate: -3%; Sfp inh: -5%; VDR inhibitor: -14%; IDH1 R132H inh: 0%

Results for Cc1ccc(S(=O)(=O)NCC(=O)N/N=C/c2ccc(Cl)cc2)cc1 ?
PLK1 PBD block: -8%; rTrxR1 inhibitor: 8%; TrxR1 substrate: -2%; Sfp inh: -2%; VDR inhibitor: -15%; IDH1 R132H inh: 5%

How did Cc1ccc(C)c(NC(=O)COC(=O)c2cc3ccccc3oc2=O)c1 do in these assays?
PLK1 PBD block: 12%; rTrxR1 inhibitor: 6%; TrxR1 substrate: 7%; VDR inhibitor: 1%; IDH1 R132H inh: -5%

How did CCCC(=O)NC(=S)Nc1sc2c(c1C(N)=O)CCC2 do in these assays?
PLK1 PBD block: inconclusive; rTrxR1 inhibitor: -1%; TrxR1 substrate: 1%; Sfp inh: 40µM*; VDR inhibitor: -3%; IDH1 R132H inh: 2%

How did CCCn1nc([N+](=O)[O-])c(C(C#N)c2nc3ccccc3o2)c(Cl)c1=O (stereo not drawn) do in these assays?
PLK1 PBD block: 30µM*; rTrxR1 inhibitor: 11µM*; TrxR1 substrate: -15%; Sfp inh: -17%; VDR inhibitor: inconclusive; IDH1 R132H inh: 3%

Source: PubChem BioAssay (National Center for Advancing Translational Sciences (NCATS))
